Molecular target: Hexose transporter 1 (Plasmodium falciparum) (UniProt O97467)
Assay: ST_JUDE_LEISH: Cytotoxicity at 2uM final concentration against transgenic Leishmania Mexicana promastigotes LmPfHT that are glucose transport deficient and complemented with the Plasmodium falciparum hexose transporter. Activity is measured by DNA content using SYBR green in vitro
Format: functional

Row | SMILES | inhibition [%]
1 | CCC[C@@H](C(=O)NCCc1cccc(OC)c1)N1C(=O)c2c(ccc(OC)c2OC)C1C(=O)Nc1c(C)cccc1C (stereo not given in full) | 0
2 | COc1ccc2[nH]ccc(=NN=Cc3ccc(F)cc3)c2c1 | -0.63
3 | CCOc1ccc2c(=NN=Cc3cccc(OC)c3)cc(C)[nH]c2c1 | -0.19
4 | COc1ccc2nccc([C@@H](O)CN3CCC(NC(=O)c4ccc(OC)c(N)c4)CC3)c2c1 | 16.7
5 | CCCCC(N)COc1cccc2c(-c3ccncc3)c(-c3cccc(NC(=O)Nc4ccccc4)c3)nn12 (stereo not given) | 2.13
6 | COc1ccc(NC(=O)CCNc2cc(C)nc(NCc3ccccc3C)n2)cc1 | 5.4
7 | C/C=C/COc1ccc2ccccc2c1CNCCCCCCCCNCc1c(OC/C=C/C)ccc2ccccc12 | 7.28
8 | COc1ccc(Nc2nc(C)cc(NCc3ccc(-c4c(C)noc4C)cc3)n2)cc1 | 13.9
9 | O=C(Nc1cccc(CN2CCCN(Cc3ccccc3)CC2)c1)c1ccc(-c2ccccc2)cc1 | 4.14
10 | O=C(Nc1cc(Cl)cc(Cl)c1)Nc1ccnc2ccccc12 | 2.02
11 | O=C(Nc1cccc(-c2nn3ccccc3c2-c2ccnc(Nc3cccc(F)c3)n2)c1)c1c(F)ccc(F)c1Cl | 10.4
12 | CCNc1cc(CC)nc(Nc2ccc(C)cc2)n1 | 28.9
13 | CCCCNc1nccc2ccc(-c3ccncc3)cc12 | 4.02
14 | COc1ccccc1CCNc1ncnc2c1[nH]c1ccc(F)cc12 | 12.9
15 | COc1ccc(CN2CCC2=O)c(OC)c1 | 3.17
16 | COc1ccc(-c2cccc(NC(=O)c3cccc(Cl)c3)c2)cc1CN1CCCC1 | 5.81
17 | Cc1ccc(Oc2ncccc2C(=O)Nc2cccc3cccnc23)c(C)c1 | -0.84
18 | COc1ccc(-c2cn3c(C(=O)Nc4ccccc4Cl)c(-c4ccccc4)c4c3n2CCCC4)cc1 | 0.92
19 | CC(=O)Nc1ccc(OCCN(Cc2ccccc2C(F)(F)F)c2ccc(C#N)c(C(F)(F)F)c2)cc1 | 16
20 | O=[N+]([O-])c1cccc(NC(=S)N2CCCN(Cc3ccc(C(F)(F)F)cc3)CC2)c1 | 4.79

Row | SMILES | inhibition [%]
21 | c1ccc2c(NCCCCCCCNc3ccnc4ccccc34)ccnc2c1 | 13.3
22 | COc1ccc(C2CCN(CCCCNC(=O)c3ccc(NC(=O)c4ccc(Cl)cc4)cc3)CC2)c(OC)c1 | 5.21
23 | CC(C)NC(=N)NN=Cc1ccc(Cl)c(Cl)c1 | 2.99
24 | CC1CN(c2ccnc3ccc(Sc4ccc(Oc5ccccc5)cc4)cc23)CC(C)N1 (stereo not given) | 2.41
25 | Cc1ccc2[nH]c3c(NCCCN4CCOCC4)ncnc3c2c1 | -2.37
26 | O=C(Cc1ccccc1)NC(c1ccco1)c1cc(Cl)c2cccnc2c1O (stereo not given) | -0.27
27 | O=C(CC1NC(=O)c2ccccc21)Nc1ccc(-c2ccc(-c3nc4cc(C(F)(F)F)ccc4[nH]3)cc2)cc1 (stereo not given) | 3.05
28 | O=C(Nc1ccc(N2CCCCC2)c(Cl)c1)c1ccco1 | 0.86
29 | COc1cc(-c2cc(-c3ccc(S(C)(=O)=O)cc3)cnc2N)ccc1O | 6.34
30 | CCOc1ccc2c(c1)N(C(=O)C=Cc1ccccc1)C(C)(C)c1ssc(=S)c1-2 | 0.43
31 | Fc1ccc2[nH]c(-c3cccc(-c4ccc(CNCCN5CCNCC5)cc4)c3)nc2c1 | -0.52
32 | CCN(CC)CCOc1ccc(N(Cc2ccc(C(C)(C)C)cc2)C(=O)c2ccc(Cc3ccccc3)cc2)cc1OC | 14.8
33 | COc1cc(C(=O)N2CCOC(CCN3CCC(c4ccc(Cl)cc4)CC3)(c3ccc(Cl)c(Cl)c3)C2)cc(OC)c1OC (stereo not given) | 11.2
34 | Fc1ccccc1COc1ccc(Nc2ncnc3ccc(-c4nnc(C(F)(F)F)o4)cc23)cc1Cl | 5.31
35 | COc1cc2c(cc1N(C(C)C)S(=O)(=O)c1sc3ccc(Cl)cc3c1C)CCNCC2 | 10.2
36 | O=C(Nc1nccs1)c1cn(-c2ccccc2)nc1-c1ccc(Cl)s1 | 2.82
37 | Cc1ccc(CNC(=O)[C@H](CCCN)Nc2cc(C)nc(NCC3CCCCC3)n2)cc1 | 1.17
38 | Cc1cccc2nc(-c3ccc(-c4ccc(CNCCc5ccncc5)cc4)cc3)[nH]c12 | 21.1
39 | c1ccc(Oc2ccc(Nc3ccnc4ccc(-c5ccccn5)cc34)cc2)cc1 | 4.16
40 | O=C(NCc1cccc(F)c1)Nc1ccc(-c2ccc(-c3nc4cc(C(F)(F)F)ccc4[nH]3)cc2)cc1 | -0.45

Molecular target: Glucose transporter (Leishmania mexicana) (UniProt O61059)
Assay: ST_JUDE_LEISH: Cytotoxicity at 2uM final concentration against transgenic Leishmania Mexicana promastigotes LmGT2 that are glucose transport deficient and complemented with the L. Mexicana glucose transporter 2. Activity is measured by DNA content using SYBR green in vitro
Format: functional

Row | SMILES | inhibition [%]
41 | CCC[C@@H](C(=O)NCCc1cccc(OC)c1)N1C(=O)c2c(ccc(OC)c2OC)C1C(=O)Nc1c(C)cccc1C (stereo not given in full) | 0.1
42 | COc1ccc2[nH]ccc(=NN=Cc3ccc(F)cc3)c2c1 | -0.34
43 | CCOc1ccc2c(=NN=Cc3cccc(OC)c3)cc(C)[nH]c2c1 | -0.12
44 | COc1ccc2nccc([C@@H](O)CN3CCC(NC(=O)c4ccc(OC)c(N)c4)CC3)c2c1 | 11.5
45 | CCCCC(N)COc1cccc2c(-c3ccncc3)c(-c3cccc(NC(=O)Nc4ccccc4)c3)nn12 (stereo not given) | 2.8
46 | COc1ccc(NC(=O)CCNc2cc(C)nc(NCc3ccccc3C)n2)cc1 | 3.93
47 | C/C=C/COc1ccc2ccccc2c1CNCCCCCCCCNCc1c(OC/C=C/C)ccc2ccccc12 | 1.19
48 | COc1ccc(Nc2nc(C)cc(NCc3ccc(-c4c(C)noc4C)cc3)n2)cc1 | 2.01
49 | O=C(Nc1cccc(CN2CCCN(Cc3ccccc3)CC2)c1)c1ccc(-c2ccccc2)cc1 | -0.61
50 | O=C(Nc1cc(Cl)cc(Cl)c1)Nc1ccnc2ccccc12 | -2.71
51 | O=C(Nc1cccc(-c2nn3ccccc3c2-c2ccnc(Nc3cccc(F)c3)n2)c1)c1c(F)ccc(F)c1Cl | 6.24
52 | CCNc1cc(CC)nc(Nc2ccc(C)cc2)n1 | 17.9
53 | CCCCNc1nccc2ccc(-c3ccncc3)cc12 | 4.26
54 | COc1ccccc1CCNc1ncnc2c1[nH]c1ccc(F)cc12 | 10.1
55 | COc1ccc(CN2CCC2=O)c(OC)c1 | 3.38
56 | COc1ccc(-c2cccc(NC(=O)c3cccc(Cl)c3)c2)cc1CN1CCCC1 | -1.22
57 | Cc1ccc(Oc2ncccc2C(=O)Nc2cccc3cccnc23)c(C)c1 | -1.45
58 | COc1ccc(-c2cn3c(C(=O)Nc4ccccc4Cl)c(-c4ccccc4)c4c3n2CCCC4)cc1 | -0.58
59 | CC(=O)Nc1ccc(OCCN(Cc2ccccc2C(F)(F)F)c2ccc(C#N)c(C(F)(F)F)c2)cc1 | 28.2
60 | O=[N+]([O-])c1cccc(NC(=S)N2CCCN(Cc3ccc(C(F)(F)F)cc3)CC2)c1 | 3.25

Row | SMILES | inhibition [%]
61 | c1ccc2c(NCCCCCCCNc3ccnc4ccccc34)ccnc2c1 | 12.9
62 | COc1ccc(C2CCN(CCCCNC(=O)c3ccc(NC(=O)c4ccc(Cl)cc4)cc3)CC2)c(OC)c1 | 3.22
63 | CC(C)NC(=N)NN=Cc1ccc(Cl)c(Cl)c1 | 0.07
64 | CC1CN(c2ccnc3ccc(Sc4ccc(Oc5ccccc5)cc4)cc23)CC(C)N1 (stereo not given) | -0.77
65 | Cc1ccc2[nH]c3c(NCCCN4CCOCC4)ncnc3c2c1 | 0.92
66 | O=C(Cc1ccccc1)NC(c1ccco1)c1cc(Cl)c2cccnc2c1O (stereo not given) | -0.18
67 | O=C(CC1NC(=O)c2ccccc21)Nc1ccc(-c2ccc(-c3nc4cc(C(F)(F)F)ccc4[nH]3)cc2)cc1 (stereo not given) | 5.45
68 | O=C(Nc1ccc(N2CCCCC2)c(Cl)c1)c1ccco1 | -1.58
69 | COc1cc(-c2cc(-c3ccc(S(C)(=O)=O)cc3)cnc2N)ccc1O | 9.19
70 | CCOc1ccc2c(c1)N(C(=O)C=Cc1ccccc1)C(C)(C)c1ssc(=S)c1-2 | 0.85
71 | Fc1ccc2[nH]c(-c3cccc(-c4ccc(CNCCN5CCNCC5)cc4)c3)nc2c1 | -0.74
72 | CCN(CC)CCOc1ccc(N(Cc2ccc(C(C)(C)C)cc2)C(=O)c2ccc(Cc3ccccc3)cc2)cc1OC | 13.1
73 | COc1cc(C(=O)N2CCOC(CCN3CCC(c4ccc(Cl)cc4)CC3)(c3ccc(Cl)c(Cl)c3)C2)cc(OC)c1OC (stereo not given) | 13.7
74 | Fc1ccccc1COc1ccc(Nc2ncnc3ccc(-c4nnc(C(F)(F)F)o4)cc23)cc1Cl | 2.13
75 | COc1cc2c(cc1N(C(C)C)S(=O)(=O)c1sc3ccc(Cl)cc3c1C)CCNCC2 | 3.21
76 | O=C(Nc1nccs1)c1cn(-c2ccccc2)nc1-c1ccc(Cl)s1 | 3.16
77 | Cc1ccc(CNC(=O)[C@H](CCCN)Nc2cc(C)nc(NCC3CCCCC3)n2)cc1 | 0.32
78 | Cc1cccc2nc(-c3ccc(-c4ccc(CNCCc5ccncc5)cc4)cc3)[nH]c12 | 10.1
79 | c1ccc(Oc2ccc(Nc3ccnc4ccc(-c5ccccn5)cc34)cc2)cc1 | 3.02
80 | O=C(NCc1cccc(F)c1)Nc1ccc(-c2ccc(-c3nc4cc(C(F)(F)F)ccc4[nH]3)cc2)cc1 | 1.77
